From PubChem
Only some compounds are listed: those with a hit (about 4.7% of all), similar ones and a draw of the others.
D1 PAM – potentiators of human D1 dopamine receptor; HEK293 TREx D1 cells, calcium flux, dopamine EC20 potentiation; potentiation, % at 10 µM; hit rate 0.036% among 360,000; in the data active = potentiation above about 30%; also: 0% is about no effect
TRHR enhancer – TRH receptor (human) allosteric enhancement | TRHR cells, fluo-8 calcium fluorescence, EC20 TRH enhancement | enhancement, % at 2 µM | hit rate 0.66% among 360,000 | AID 493056; in the data active = enhancement above about 30%; also: 0% is about no effect
Target sequence (P34981 whole entry, looked up): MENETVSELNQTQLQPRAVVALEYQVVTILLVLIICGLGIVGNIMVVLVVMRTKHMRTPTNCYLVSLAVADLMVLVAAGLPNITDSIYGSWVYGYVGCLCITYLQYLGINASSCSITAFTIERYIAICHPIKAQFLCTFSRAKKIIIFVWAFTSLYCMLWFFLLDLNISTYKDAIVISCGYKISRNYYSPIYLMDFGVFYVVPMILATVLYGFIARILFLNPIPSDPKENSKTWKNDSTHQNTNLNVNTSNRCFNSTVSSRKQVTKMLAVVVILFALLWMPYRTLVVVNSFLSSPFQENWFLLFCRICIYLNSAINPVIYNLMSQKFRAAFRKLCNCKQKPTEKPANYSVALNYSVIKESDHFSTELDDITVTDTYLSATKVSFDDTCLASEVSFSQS
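Enhancer read-out: after compound pinning and an initial kinetic agonist-mode read, an EC20 of TRH (10 nM final) was injected and fluo-8 calcium signal (Ex 480/Em 530) followed at 1 s/cycle for 100 cycles in TRHR-expressing cells.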
TRHR agonist – TRH receptor (human) agonism | P34981 | TRHR cells, calcium flux fluo-8, FDSS agonist mode | activation, % at 2 µM | hit rate 0.18% among 360,000 | AID 493084; also: 0% is about no effect
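Read-out: compound-evoked intracellular calcium rise in TRHR cells, fluo-8 dye, kinetic FDSS fluorescence at 1 s/cycle following a 10-cycle baseline. Cells cultured overnight before dye loading (30 min–1.5 h, RT).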
D1 agonist – activates the human D1 dopamine receptor | P21728 | HEK293 T-REx D1 cells, calcium flux, agonist mode | activation, % at 2 µM | hit rate 1% among 360,000; also: 0% is about no effect
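Agonism was scored from calcium flux recorded over 180 s (1 read/s) after pintool compound addition, following a 10-cycle baseline. Cells were inducible force-coupled HEK293 TREx D1, plated overnight at 30 C and loaded with no-wash calcium dye.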
D1 antagonist – antagonists of human D1 dopamine receptor; hit rate 3.2% among 360,000; activity change, negative = inhibition, % at 10 µM; AID 504652; HEK293 TREx D1 cells, calcium flux, dopamine EC80; active compounds read low; P21728; in the data active = activity change below about -30%; also: % is scaled to controls: 0 for no effect and ±100 for the full control effect
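Inducible Hek293 Trex D1 cells (tetracycline, overnight, 30 C). Calcium dye 30–90 min RT. Antagonist mode: EC80 dopamine added after 180 s compound read.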
Starred values were filed as active, the others as inactive. Rule as the data show it, unless noted: active = activation above about 30%; inactive = the rest.

SMILES | D1 PAM | TRHR enhancer | TRHR agonist | D1 agonist | D1 antagonist
CCOc1ccc(S(=O)(=O)N(CCO)CCO)cc1-c1nc2c(C(C)(C)C)nn(C)c2c(=O)[nH]1 | 30.4* | 4.3 | 0.1 | 0.9 | -1.3
C=CCn1c(COc2ccccc2F)nnc1SCCN1C(=O)c2ccccc2C1=O | -1.1 | 38.4* | 0.1 | 4.8 | -10.9
O=C(NCc1ccco1)C1CCCCN1S(=O)(=O)c1ccc(F)cc1 (centres undefined) | -6.2 | 2.6 | 0.8 | -0.2 | -38.7*
CCS(=O)(=O)N1CCc2cc(C(=O)Nc3ccc(OC)cc3OC)ccc21 | -0.8 | -3.0 | -0.6 | 0.9 | -28.9
C=CCN(c1ccccc1Cl)S(=O)(=O)c1cccc(C(=O)NCCc2ccc(OC)cc2)c1 | -8.5 | 0.7 | 0.6 | 3.1 | -32.1*
O=C(NCCCN1CCN(c2ccccc2)CC1)c1sc2ncccc2c1-n1cccc1 | -4.8 | 0.5 | -0.5 | 0.1 | -21.9
COc1ccccc1NC(=O)c1ccc(NC(=O)COC(=O)C2CC2C)cc1 (centres undefined) | -6.6 | 8.1 | 0.1 | -0.3 | -43.3*
Cc1ccc(-c2nc(S(=O)(=O)c3ccccc3)c(SCC(=O)NCC3CCCO3)o2)cc1 (centres undefined) | -5.5 | -5.6 | -1.7 | 2.0 | 21.9
CC(C)NC(=O)C(c1ccc(F)cc1)N(C(=O)CCC(=O)Nc1ccccn1)C1CCCCC1 (centres undefined) | -15.5 | -3.8 | 1.6 | 2.0 | 3.6
CCCOc1cccc(C2/C(=C(/O)c3ccc(F)cc3)C(=O)C(=O)N2CCN(C)C)c1 (centres undefined) | -2.6 | -1.5 | 0.4 | 3.0 | 1.0
COC(=O)CNC(=O)C1CCC(CNS(=O)(=O)c2cccc3nsnc23)CC1 (centres undefined) | 2.4 | -5.3 | -0.2 | 1.5 | -33.3*
CC(C)C[C@H]1CN=C(Nc2ccccc2)N1CCCC1CCCCC1 | 2.6 | 2.0 | 2.2 | 23.6 | 2.3
CC(C)C(=O)Nc1cccc(-c2csc(-c3ccccc3)n2)c1 | -16.4 | 4.4 | -2.1 | 1.4 | 21.9
O=C(NC1=NCCS1)c1ccccc1Cl | -4.3 | -1.8 | 0.0 | 2.2 | -7.5
O=C(Cc1ccc2c(c1)OCCO2)N1CCN(S(=O)(=O)c2cccc(Cl)c2Cl)CC1 | -5.6 | -0.3 | 0.9 | 12.7 | -27.8
O=C(/C=C/c1ccc(F)cc1)Nc1nc2ccccc2[nH]1 | -1.4 | -14.2 | -1.6 | 5.3 | -31.1*
CC(C)C(C(=O)NC(C)(C)C)N1C(=O)c2ccccc2C1=O (centres undefined) | -9.8 | -3.7 | -0.2 | 1.4 | 9.4
Cc1cc(NS(=O)(=O)c2ccc(NC(=O)COc3cc(C)c(Br)cc3C(C)C)cc2)no1 | 1.4 | -13.2 | -1.2 | 9.4 | -8.8
CCN(CC(=O)Nc1c(F)cccc1F)C(=O)c1ccc(COc2ccccc2)cc1 | 0.8 | -4.3 | -0.6 | 0.8 | 4.7
NC(=S)N/N=C/c1cccc(O)c1O | -3.2 | 18.2 | 0.0 | 0.6 | 4.4
O=C(Nc1cccc(S(=O)(=O)NC2=NCCCCC2)c1)c1cc(-c2ccccc2Cl)nc2ccccc12 | -9.9 | 4.2 | 0.1 | 4.7 | -36.0*
Clc1ccc(Cl)c(OCCCCNCc2ccccc2)c1 | -6.5 | 3.2 | 2.3 | 80.7* | -58.3*
CC1CCc2nc(NC(=O)CN3CCOCC3)sc2C1 (centres undefined) | -6.2 | -6.1 | 0.2 | 0.0 | -34.0*
CCOc1cccc2sc(N(CCCN(C)C)C(=O)c3ccc(C(=O)c4ccccc4)cc3)nc12 | -1.9 | -0.9 | 1.0 | 42.6* | -32.9*
O=C(NCc1nc(-c2ccccc2)no1)Nc1ccc(F)cc1 | -1.3 | 40.3* | -0.2 | 7.5 | -1.8
SMILES | D1 PAM | TRHR enhancer | TRHR agonist | D1 agonist | D1 antagonist
COc1ccc(NC(=O)CSc2nc3ccccc3nc2N2CCOCC2)cc1 | 0.8 | -5.3 | -0.4 | 3.0 | -9.0
C/C(=N/NC(=O)c1ccc(C)s1)c1cccnc1 | -3.7 | 6.8 | -0.5 | 2.6 | -7.2
CCc1ccccc1N(C)C(=O)c1cc2c(=O)oc3ccccc3c2s1 | 2.0 | 12.8 | -0.1 | 2.3 | 2.3
CCN(c1ccccc1)c1nnc(NC(=O)Nc2ccc(Br)c(C)c2)s1 | -3.3 | -5.9 | 0.4 | 2.2 | -1.6
CC(C)Cc1ccc(C(=O)Nc2ccc(Cc3ccncc3)cc2)o1 | -2.9 | 38.1* | -0.2 | 1.2 | -0.3
CCc1ccccc1NC(=O)c1ccc2c(O)c(S(=O)(=O)c3ccc(OC)cc3)c(=O)[nH]c2c1 | -5.8 | -7.0 | 1.1 | 3.8 | 15.0
CCN1/C(=C/C(C)=O)Sc2ccc(OC)cc21 | -1.1 | 0.6 | -0.7 | 0.2 | 13.5
O=C(CCN1C(=O)C2C3C=CC(C3)C2C1=O)Nc1nccs1 (centres undefined) | -15.2 | -24.8 | 0.2 | 0.2 | -63.8*
CCOc1cc(CNCCc2ccc(S(N)(=O)=O)cc2)ccc1OCc1ccccc1 | -8.1 | 10.8 | 3.9 | 34.8* | -45.2*
NNC(=O)c1cc(O)c(O)c(O)c1 | -10.7 | -5.0 | 0.5 | -0.8 | -35.5*
COc1ccc(-c2cc(C)no2)cc1S(=O)(=O)NCCCN1CCN(c2ccccc2)CC1 | -16.8 | -0.5 | -0.9 | 7.1 | -33.1*
CCOC(=O)N1CCN(C(=O)COc2cccc3c2CCN(Cc2ccccc2F)C3=O)CC1 | 1.3 | 7.5 | -0.5 | 1.4 | -30.5*
CCOc1ccc(OCc2ccc(C(=O)N(CC)CC)cc2)cc1 | -6.3 | -3.2 | -0.1 | 16.0 | -42.1*
CCCc1nc(SCC(=O)Nc2ccc(N3CCOCC3)cc2)c2ccccc2n1 | -19.7 | 2.3 | 0.6 | 0.8 | -35.6*
CCCCN(C)CCNC(=O)c1cc(-c2ccc(Cl)s2)nc2ccccc12 | 0.4 | 9.8 | 1.5 | 29.8 | -15.6
CCCOc1cc(N(CC)CC)ccc1/C=C(/C#N)c1nc2ccc(C)cc2[nH]1 | 19.1 | 8.7 | 32.2* | -1.6 | 5.7
COc1ccc(OC)c(NC2=NC3(CCCC3)N=C(N)N2)c1 | -22.9 | -6.4 | -0.1 | 6.5 | -56.8*
COc1ccc(S(=O)(=O)c2c(O)c3ccc(C(=O)Nc4ccccc4Cl)cc3[nH]c2=O)cc1 | -1.2 | 31.8* | 0.7 | 3.8 | -2.5
COc1cc(NC(=O)Cc2cccs2)c(C(=O)O)cc1OC | -3.3 | -4.5 | 0.3 | 2.2 | -32.1*
Cc1cc(C)cc(NC(=O)Cc2noc3ccccc23)c1 | -1.6 | -3.1 | 1.3 | -1.3 | -62.8*
CC(C)c1nc2ccccc2n1CC(O)COC1CCCCC1 (centres undefined) | -1.4 | 1.8 | -0.3 | 0.9 | -7.1
CCOc1ccc(/C=C/c2nc(C#N)c(N(C)C)o2)cc1 | -0.3 | -9.3 | -2.1 | 2.1 | 1.3
OCCOCCOc1ccccc1OCCOCCO | -18.6 | 13.2 | -0.6 | 2.0 | -86.1*
